# A number with no mark means an inactive call. Entries that show only a call come without a potency. Calls of active or inactive are those of the source. Calls come from the whole dose curve.
# Target: Acetylcholinesterase (Homo sapiens) (UniProt P22303)
# Experiment: Acetylcholinesterase (AChE) small molecule antagonists: enzyme-based qHTS assay with human liver microsomes (AID 1347399); note: nearly all actives have a fitted effect of over 60% in size
# Conditions: Potency: qHTS inhibition; outcome: qHTS inhibition; series mostly up to 115 µM
# Procedure, shortened: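 Recombinant human AChE (50 mU/mL in the enzyme mix) and human liver microsomes (0.25 mg/mL final) were preincubated with compound and NADPH (0.25 mg/mL final) for 30 min at 37 C. Acetylthiocholine/DTNB was then added; thiocholine was read colorimetrically after 10 min at room temperature.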
# Chain of Acetylcholinesterase (Homo sapiens) (P22303 whole entry, looked up): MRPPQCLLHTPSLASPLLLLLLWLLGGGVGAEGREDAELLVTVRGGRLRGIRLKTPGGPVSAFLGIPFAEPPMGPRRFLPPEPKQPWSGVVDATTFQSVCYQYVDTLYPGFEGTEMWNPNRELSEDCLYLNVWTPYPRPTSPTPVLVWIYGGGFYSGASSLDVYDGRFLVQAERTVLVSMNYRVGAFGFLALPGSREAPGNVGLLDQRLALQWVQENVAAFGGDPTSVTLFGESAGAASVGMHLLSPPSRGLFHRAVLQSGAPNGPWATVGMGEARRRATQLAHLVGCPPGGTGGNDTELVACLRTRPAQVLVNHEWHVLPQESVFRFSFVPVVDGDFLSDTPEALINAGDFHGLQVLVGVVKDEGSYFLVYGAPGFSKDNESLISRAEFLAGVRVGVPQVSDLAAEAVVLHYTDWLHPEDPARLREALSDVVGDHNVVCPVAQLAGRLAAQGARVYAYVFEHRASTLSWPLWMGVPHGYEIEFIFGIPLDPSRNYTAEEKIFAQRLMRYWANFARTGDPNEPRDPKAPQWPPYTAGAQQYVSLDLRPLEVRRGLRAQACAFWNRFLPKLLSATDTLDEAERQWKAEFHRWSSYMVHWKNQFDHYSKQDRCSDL
Structure (SMILES),Potency,"activity change, negative = inhibition"
Cc1cccc(OCCOc2cccc(C)c2)c1,inactive,–
CCOC(=O)COc1ccc2c(C)c(CCN(CC)CC)c(=O)oc2c1Cl,inactive,–
CC1(C)O[C@@H]2C[C@H]3[C@@H]4C[C@H](F)C5=CC(=O)C=C[C@]5(C)[C@H]4[C@@H](O)C[C@]3(C)[C@]2(C(=O)CO)O1,inactive,–
CCCCOCCOCCOCCCC,inactive,–
CCC(=O)/C=C/C1C(C)=CCCC1(C)C (stereo not given),inactive,–
Nc1cc(Cl)c([N+](=O)[O-])cc1O,inactive,–
C=C(C)C1CC=C(C)C(OC(C)=O)C1 (stereo not given),inactive,–
CCCCOCCO,inactive,–
CC(=O)NCCO,inactive,–
CCCCCCCO,inactive,–
CC(C)c1ccc2ncccc2c1,inactive,–
C=CC(C)(CCC=C(C)C)OC(=O)c1ccccc1 (stereo not given),inactive,–
O=S(=O)(O)c1ccc(O)c2ncccc12,inactive,–
Cc1ncc(CO)c(CN)c1O,inactive,–
CC(C)CC(C)(N)C#N (stereo not given),inactive,–
C[C@]12CC[C@@H]3c4ccc(O)cc4CC[C@H]3[C@@H]1CC[C@H]2O,inactive,–
COC(=O)c1ccccc1C,inactive,–
C=C(C)CNCC,inactive,–
CCCCNS(=O)(=O)c1ccccc1,inactive,–
CCCOC(=O)c1ccc(C(=O)OCCC)nc1,inactive,–

Structure (SMILES),Potency,"activity change, negative = inhibition"
C=C(C)C(=O)OCCN(C)C,inactive,–
Nc1nc2c(ncn2CCC(CO)CO)c(=O)[nH]1,inactive,–
CCC(C)(C)CC,inactive,–
CCOC(=O)c1ccc(N)cc1,inactive,–
O=C(O)Cc1cccc2ccccc12,inactive,–
COCc1c(C(C)C)nc(C(C)C)c(/C=C/[C@@H](O)C[C@@H](O)CC(=O)O)c1-c1ccc(F)cc1,inactive,–
O=C(O)CN(CCOCCOCCN(CC(=O)O)CC(=O)O)CC(=O)O,–,-0.252% [at 0.435 µM]
CC1(C)S[C@@H]2[C@H](NC(=O)[C@H](N)c3ccccc3)C(=O)N2[C@H]1C(=O)O,inactive,–
Oc1ccc(/C=C/c2cc(O)cc(O)c2)cc1,inactive,–
CCCCN(CCCC)CCC(O)c1cc2c(Cl)cc(Cl)cc2c2cc(C(F)(F)F)ccc12 (stereo not given),inactive,–
Cc1ccc(N)c(S(=O)(=O)O)c1,inactive,–
Nc1cc(Cl)c(N)c(Cl)c1,inactive,–
O=C(O)c1ccc2c(c1)C(=O)OC2=O,inactive,–
O=C1OCCO1,inactive,–
CC1(C)[C@H]2CC[C@]1(C)[C@H](O)C2,inactive,–
CC(=O)O[C@H]1CC[C@@]2(C)C(=CC[C@@H]3[C@@H]2CC[C@]2(C)C(C(C)=O)=CC[C@@H]32)C1,inactive,–
O=S(=O)(O)c1cccc(S(=O)(=O)O)c1,inactive,–
CC1(C)O[C@@H]2C[C@H]3[C@@H]4CCC5=CC(=O)C=C[C@]5(C)[C@H]4[C@@H](O)C[C@]3(C)[C@]2(C(=O)CO)O1,inactive,–
COCCC(=O)OC,inactive,–
CC(=O)CCc1ccccc1,inactive,–

# From PubChem BioAssay (Tox21)
